The campaign covered roughly 69,000 compounds. About 8,600 (12%) showed an effect of 50% or more. The sample as a whole holds a higher share of strong results than the screen did.

Consider 52 molecules from ChEMBL document CHEMBL4513216, “Probing the Open Global Health Chemical Diversity Library for Multistage-Active Starting Points for Next-Generation Antimalarials” (ACS Infect Dis, 2020).

In this experiment the test system is Plasmodium berghei. Kind of experiment: Screen against P. berghei liver stage (PbLuc), transformed with Luciferase, at 10uM. It is filed as functional, HepG2. The conditions noted are these: tested at 10 uM.
For `CCOc1ccc(C(=O)N(C)Cc2nccn2CC(F)(F)F)cc1`, the INHIBITION came to 21.7%.

With `COCCN1C(=O)C[C@H]2[C@H]1CCN2C(=O)c1ccc[nH]1`, the INHIBITION came out at 26.3%.

Turning to `CN(C(=O)C1CCOCC1)[C@@H]1CCC[C@@H](N2CCOCC2)[C@@H]1O`, the INHIBITION is 38.2%.

For `O=C(c1ccc(S(=O)(=O)NCc2ccon2)cc1)N1CCNCC1`, the INHIBITION is 41.3%.

Consider `CC(=O)NCc1cccc(-n2ccnc2-c2cccc(C(=O)O)c2)c1`, for which the INHIBITION was determined as 62.1%.

Consider `O=c1c2cnc(N3CCCCC3)nc2ccn1-c1ccccc1`, for which the INHIBITION is recorded as 19.7%.

Take `CC1(C)CNC(=O)c2nc(CCN3CCC(C(N)=O)CC3)[nH]c2C1`: the INHIBITION stood at 8.38%.

As for `Fc1ccc(OCCCN2CCCC(Cn3cncn3)C2)cc1` (configuration not stated), the INHIBITION is reported as 5.9%.

Regarding `CN(C)CCNc1ncccc1CNC(=O)Nc1cc(F)cc(F)c1`, the INHIBITION worked out at 55.6%.

Turning to `O=C(c1cc(Br)ccc1-n1cnnn1)N1CCCCC1`, the INHIBITION was determined as 24.2%.

With `O=C(C1CCOCC1)N1CCO[C@H]2[C@@H](OCC3CC3)CC[C@@H]21`, the INHIBITION came to -19.8%.

Regarding `Cc1ccc(C(=O)N2CCN(CCCSCC#N)CC2)cc1F`, the INHIBITION is listed as 5.41%.

On to `O=C1C[C@H]2[C@@H](CCN2C(=O)c2ccoc2)N1CCN1CCOCC1`, for which the INHIBITION worked out at -6.23%.

As for `Cc1nnc(C(C)N(C)Cc2c(C)nn(-c3ccccc3C)c2C)o1` (configuration not stated), the INHIBITION is listed as 59.2%.

In the case of `CCc1ncc2c(n1)CN(Cc1ncc(C(C)(C)C)o1)CC2`, the INHIBITION is given as 20%.

For the molecule `CCN(C1CCN(c2cccc(F)c2C(C)=O)CC1)S(C)(=O)=O`, the INHIBITION is listed as 20.4%.

Consider `Cn1cc(NS(=O)(=O)c2ccc(F)c(F)c2)ccc1=O`, for which the INHIBITION worked out at 23.5%.

Consider `COc1ccccc1CN1C[C@@H]2COC[C@]2(COCc2ccncc2)C1`, for which the INHIBITION turned out to be 60.2%.

Take `CCN(CC)C(=O)Cn1cc(C(=O)NCCc2scnc2C)nn1`: the INHIBITION amounted to 10.6%.

On to `Cc1cc2c(cc1NC(N)=O)OCO2`, for which the INHIBITION was 43.2%.

Regarding `COC(=O)[C@H](C)NC(=O)c1cnc(Cc2ccc(F)cc2)s1`, the INHIBITION is 51.7%.

For the molecule `CN(Cc1nnc2ccccn12)C(=O)CCC1CCCC1`, the INHIBITION was determined as 54.7%.

For `CCc1nc(C2CCCN2Cc2ncc(C)c(OC)c2C)no1` (configuration not stated), the INHIBITION was found to be 11.4%.

On to `CC(C)(C)C(=O)NCC(=O)NCC1CCCS1` (configuration not stated), for which the INHIBITION was 91.1%.

With `O=C(CCc1ccccc1)N1C[C@@H]2CN(Cc3ccoc3)CCO[C@@H]2C1`, the INHIBITION is recorded as 29.9%.

Consider `Cc1nccc(NCc2cncc3c2CCN(S(C)(=O)=O)C3)n1`, for which the INHIBITION was 59.3%.

As for `Cc1oncc1C(=O)N1CC[C@H]2C[C@H](c3ccncn3)O[C@@H]2C1`, the INHIBITION is given as 11.3%.

Consider `Cc1ncsc1C(=O)N1CCCC1c1c(C)nn(C)c1Cl` (configuration not stated), for which the INHIBITION is -0.96%.

Turning to `Cc1ccc(CCN[C@@H]2c3ccccc3C3(CCNCC3)[C@H]2O)s1`, the INHIBITION worked out at 54.4%.

In the case of `Cc1ccc(C(=O)N2C[C@H](NS(C)(=O)=O)[C@@H](C(C)C)C2)cc1F`, the INHIBITION was 14.3%.

As to `Cc1cc(=O)[nH]c(=O)n1COCCOCc1ccccc1`, the INHIBITION came to 8.41%.

In the case of `CCn1ncc2c(C(F)(F)F)cc(-c3cnn(C)c3)nc21`, the INHIBITION is on record as 19.55%.

On to `OC(CNCCc1nnc2ccccn12)c1ccc2c(c1)OCO2` (configuration not stated), for which the INHIBITION is reported as -20.5%.

As to `COc1ccccc1NC(=O)CCNC(=O)c1ccoc1`, the INHIBITION is reported as -37.8%.

As for `O=C(c1cc[nH]n1)N1CCC(c2cc(Nc3ccccn3)n[nH]2)CC1`, the INHIBITION was found to be -3.31%.

As to `Cc1nc(CN2CCC3(CCCO3)CC2)c2ccccn12`, the INHIBITION amounted to 53.6%.

`O=C(NCCOc1ccc2c(c1)OCO2)C1CC(=O)N(C2CC2)C1` (configuration not stated): the INHIBITION is recorded as 31.9%.

As for `CS(=O)(=O)CCOc1nc(-c2ccccc2Cl)no1`, the INHIBITION was found to be -3.94%.

As for `COC(=O)c1ccc(NC(=O)CCc2ccco2)cc1`, the INHIBITION turned out to be -13.6%.

For the molecule `Cc1nn(C)c(N2CCOCC2)c1CNC(C)c1ccccn1` (configuration not stated), the INHIBITION is 36.2%.

As to `O=C(CN1CC(c2nc(Cc3ccccc3)no2)C1)NCC1CCCO1` (configuration not stated), the INHIBITION turned out to be 2.55%.

For `O=C(c1cc[nH]n1)N(Cc1ccc(F)cc1)CC1CC1`, the INHIBITION stood at -24%.

As for `CCn1ncc(S(=O)(=O)N[C@@H]2CC[C@@H](n3ccnc3C)[C@@H]2O)c1C`, the INHIBITION is listed as 4.9%.

In the case of `COc1ccccc1C1(CNc2snc(Cl)c2C#N)CCOCC1`, the INHIBITION is 53.4%.

Turning to `CC(C)C1CN(C(=O)c2ccc(Cl)cn2)CCCN1CC1CC1` (configuration not stated), the INHIBITION was 14.9%.

Consider `CC(C)NC(=O)N1CCN(c2ccc(Cl)nn2)C(=O)C1`, for which the INHIBITION is reported as 37.5%.

Consider `CCN1CCC(CC(=O)NCc2cc(C)nn2C)CC1`, for which the INHIBITION was determined as -6.59%.

As to `CCN1CC2(CCOCC2)c2cc(NS(=O)(=O)CC)ccc21`, the INHIBITION is given as 38.5%.

Turning to `Cc1cc(C)n(CC2CCN(CC(O)COc3ccccc3)CC2)n1` (configuration not stated), the INHIBITION was 26.8%.

As for `O=C(c1cc(-c2cn[nH]c2)nc2ccc(F)cc12)N1CCSCC1`, the INHIBITION is 51.8%.

For `CCSc1cc(C(=O)NCCNC(=O)N(C)C)ccn1`, the INHIBITION is listed as -22.8%.

Consider `Cc1noc([C@H]2C[C@@H]3CCN(C(=O)C4CCOCC4)C[C@H]3O2)n1`, for which the INHIBITION is 41.5%.
